Sampled rows, rich in hits. Any-hit rate of the full collection: about 1.3%.
Efflux pump inh: inhibitors of Candida antifungal efflux pumps expressed in yeast; inhibition, % at 10 µM; hit rate 0.44% among 330,000; S. cerevisiae Candida pump triplex, Nile Red efflux;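 active = plate passing quality check with inhibition over a set limit, or well fluorescence over plate mean plus 4 SD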;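 note: Nile Red retained in pooled yeast measured as flow cytometry median fluorescence; 0% = buffer negative control and 100% = Enniatin B positive control; higher means more Nile Red kept so more efflux inhibition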
AGP1-GFP MLPCN: alters AGP1-GFP fluorescence in TOR pathway yeast screen | AID 2066 | S. cerevisiae AGP1-GFP multiplex flow cytometry, 3 h; GFP as percent of DMSO wells | GFP response vs DMSO, % at 10 µM | hit rate 0.02% among 320,000;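 active = GFP response relative to DMSO above a set limit, near screen average plus 3 SD, cut at about 150% in these data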;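 note: median GFP channel fluorescence of the gated AGP1 strain per well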
RPL19A-GFP yeast: modulators of TOR pathway RPL19A-GFP in S. cerevisiae | S. cerevisiae RPL19A-GFP strain, flow cytometry, 3 h; hits give low values | hit rate 0.3% among 330,000 | AID 2025 | percent response vs DMSO, % at 10 µM;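 active = percent response vs DMSO below 50%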;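 note: median channel GFP fluorescence of the barcoded RPL19A-GFP strain; ratio of sample median GFP to plate DMSO average so 100% = DMSO; lower means less RPL19A-GFP as with rapamycin TOR inhibition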
MEP2 TOR yeast: yeast TOR pathway MEP2-GFP modulation. S. cerevisiae MEP2-GFP strain, flow cytometry GFP, 3 h; 100% = DMSO control level. AID 2016. GFP response vs DMSO, % at 10 µM. hit rate 0.51% among 330,000;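 active = GFP response versus DMSO above a set limit, roughly screen mean plus 3 SD, cut at about 180% in these data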;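 note: median GFP fluorescence of the barcode-gated MEP2-GFP cells per well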
CIT2 TOR yeast: alters CIT2-GFP fluorescence in TOR pathway yeast screen; hit rate 0.065% among 320,000; AID 2029; GFP response vs DMSO, % at 10 µM; S. cerevisiae CIT2-GFP strain, flow cytometry, 3 h; 100 means same as DMSO wells;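 active = GFP response relative to DMSO above a set limit, near the screen mean plus 3 SD, cut at about 150% in these data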;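 note: ratio of well median GFP fluorescence to mean of DMSO wells on the plate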
LAP4-GFP MLPCN: modulators of TOR pathway LAP4-GFP in S. cerevisiae; hit rate 0.34% among 320,000; GFP response vs DMSO, % at 10 µM; S. cerevisiae LAP4-GFP multiplex, flow cytometry GFP, 3 h; median GFP as percent of DMSO wells;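 active = GFP response vs DMSO above a set limit, about the screen mean plus 3 SD, cut at about 150% in these data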
Cmpd fluor yeast: counter-screen for efflux pump inhibitors: compound fluorescence; shares compounds with Efflux pump inh; S. cerevisiae AD/pABC3, flow cytometry; fluorescence ratio to DMSO, % at 10 µM; hit rate 4% among 1,700; AID 588517;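 active = fluorescence ratio to DMSO above its plate's cutoff, the plate mean ratio plus 5 SD, cut at about 210% in these data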;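 note: unstained yeast with no Nile Red so the signal is compound autofluorescence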
Mdr1 pump inh: inhibitors of Candida albicans Mdr1 efflux pump | shares compounds with Efflux pump inh | hit rate 1% among 1,700 | inhibition, % at 10 µM | S. cerevisiae AD/CaMDR1, Nile Red efflux, flow cytometry; in the data active = inhibition above about 26%;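 note: 0% = DMSO vehicle and 100% = reference inhibitor; higher means more Nile Red retained so more efflux inhibition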
CaCdr2 efflux inh: Candida Cdr2 efflux pump inhibition | shares compounds with Efflux pump inh | S. cerevisiae AD/CaCDR2, Nile Red retention, flow cytometry | Nile Red retention ratio vs DMSO, % at 10 µM | hit rate 4% among 1,700 | AID 588520; in the data active = Nile Red retention ratio vs DMSO above about 190%;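 note: higher ratio means more blocking of Cdr2 efflux of the dye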
CaCdr1 efflux inh: blocks the Candida albicans Cdr1 efflux pump in yeast | shares compounds with Efflux pump inh | S. cerevisiae AD/CaCDR1, Nile Red efflux, flow cytometry | inhibition, % at 10 µM | hit rate 1% among 1,700 | AID 588522;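 active = inhibition above the screen-wide mean plus twice its standard deviation, cut at about 32% in these data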
Starred values were filed as active, the others as inactive; nt = not tested or not shown.

SMILES | Efflux pump inh | AGP1-GFP MLPCN | RPL19A-GFP yeast | MEP2 TOR yeast | CIT2 TOR yeast | LAP4-GFP MLPCN | Cmpd fluor yeast | Mdr1 pump inh | CaCdr2 efflux inh | CaCdr1 efflux inh
COc1ccc(C(C(=O)NC(C)(C)C)N(Cc2ccco2)C(=O)CCC(=O)Nc2cc(C)on2)cc1 (configuration not stated) | 0 | 104 | 97 | 96 | 96 | 106 | 102 | 0 | 107 | 0
O=[N+]([O-])c1ccc(Cl)cc1NCc1cccnc1 | 0 | 99 | 94 | 94 | 101 | 106 | nt | nt | nt | nt
O=C(COc1ccc(F)cc1)Nc1nnc(C2CC2)s1 | 0 | 106 | 102 | 101 | 98 | 97 | 106 | 0 | 116 | 0
N#C/C(=C/c1ccc(-c2ccc(S(N)(=O)=O)cc2)o1)C(=O)Nc1ccccc1 | 9.7* | 93 | 103 | 98 | 97 | 87 | 98 | 0 | 91 | 0
COc1ccc(NC(=O)COc2ccc(N(C)S(=O)(=O)c3ccc(Cl)cc3)cc2)cc1OC | 0 | 99 | 97 | 89 | 82 | 102 | nt | nt | nt | nt
Nc1ccccc1-c1nnc(SCC(=O)Nc2ccccc2OC(F)F)[nH]c1=O | 0 | 105 | 102 | 108 | 119 | 94 | nt | nt | nt | nt
N#C/C(=C/c1ccc(Br)s1)C(=O)NCCc1c[nH]c2ccccc12 | 5.5* | 93 | 105 | 100 | 92 | 95 | 111 | 0 | 91 | 0
COc1ccccc1CNS(=O)(=O)c1ccc2c(c1)CC(C)N2C(=O)C1CCC1 (configuration not stated) | 0 | 112 | 101 | 100 | 105 | 98 | 113 | 0 | 129 | 0
O=C(Cc1ccc(Cl)cc1)NC(=S)Nc1ccccc1N1CCOCC1 | 1.4* | 90 | 101 | 88 | 90 | 92 | 112 | 0 | 102 | 0
Cc1cc(C)c(S(=O)(=O)Nc2ccc(O)c(Sc3ncn[nH]3)c2)c(C)c1 | 11* | 94 | 102 | 103 | 96 | 89 | 103 | 0 | 91 | 0
Cc1ccc(NC2=NC(c3ccc(O)cc3)n3c(nc(C)cc3=O)N2)cc1 (configuration not stated) | 0 | 93 | 97 | 98 | 92 | 96 | nt | nt | nt | nt
CC12CN3CCN(CC(C3)/C1=N\NC(=O)Nc1cccc(Cl)c1)C2 | 0 | 105 | 101 | 98 | 94 | 110 | nt | nt | nt | nt
CC(C)N(C)CCOC(=O)c1ccccc1Br | 13* | 100 | 106 | 100 | 100 | 99 | 131 | 2 | 163 | 2
O=C(O)c1ccc2c(c1)C(=O)/C(=C\c1ccco1)C2=O | 0 | 102 | 103 | 103 | 103 | 89 | nt | nt | nt | nt
Cc1c2cc[n+](CCN3CCCCC3)cc2c(C)c2c1[nH]c1ccc(O)cc12 | nt | nt | nt | nt | nt | nt | 107 | 0 | 93 | 0
COc1ccc(CN2C(=O)C(C)Nc3ncnc(N4CCN(c5ccccc5)CC4)c32)cc1 (configuration not stated) | 0 | 98 | 95 | 95 | 103 | 98 | 94 | 0 | 116 | 0
CCOC(=O)/C(C#N)=N/Nc1ccc(S(=O)(=O)Nc2cc(OC)nc(OC)n2)cc1 | 0 | 97 | 90 | 92 | 98 | 103 | nt | nt | nt | nt
O=C(NN1C(=O)C2C3c4ccccc4C(c4ccccc43)C2C1=O)c1ccc(Cl)cc1 (configuration not stated) | 8.9* | 106 | 103 | 93 | 109 | 96 | 103 | 0 | 98 | 0
Cc1cc(C)cc(NC(=O)C(=O)NCCCN2CCCC2=O)c1 | 0 | 97 | 95 | 104 | 95 | 102 | nt | nt | nt | nt
O=C(O)c1ccc(C(=O)c2ccc3c(c2)C(=O)N(CC2CCCO2)C3=O)cc1 (configuration not stated) | 0 | 95 | 102 | 108 | 103 | 95 | nt | nt | nt | nt
Cc1ccc(NC(=O)COC(=O)c2cc(=O)c3ccccc3o2)c(Br)c1 | 0 | 93 | 102 | 102 | 98 | 100 | nt | nt | nt | nt
N#CC(C#N)=C1C(=O)N(CCN2CCOCC2)c2ccccc21 | 0 | 107 | 104 | 109 | 108 | 113 | nt | nt | nt | nt
CCCCCCCCCC(=O)N/N=C(\C)c1cccnc1 | 1.6* | 103 | 100 | 95 | nt | 87 | 88 | 0 | 104 | 0
Cc1nn2c3c(cnc2c1-c1ccccc1)C(=O)CCC3 | 0.6* | 96 | 102 | 107 | 86 | 111 | 106 | 0 | 103 | 0
c1ccc2[nH]c(Cn3nnc4ccccc43)nc2c1 | 0 | 105 | 101 | 103 | 104 | 91 | nt | nt | nt | nt
SMILES | Efflux pump inh | AGP1-GFP MLPCN | RPL19A-GFP yeast | MEP2 TOR yeast | CIT2 TOR yeast | LAP4-GFP MLPCN | Cmpd fluor yeast | Mdr1 pump inh | CaCdr2 efflux inh | CaCdr1 efflux inh
O=C(NC1=NN(c2ccccc2)CC1)Nc1ccccc1F | 0 | 109 | 104 | 97 | 108 | 118 | nt | nt | nt | nt
COc1cccc(NC(=O)COC(=O)CCCC2=NS(=O)(=O)c3ccccc3N2)c1 | 0 | 99 | 100 | 103 | 102 | 102 | nt | nt | nt | nt
CSc1nc(-c2ccccc2)nc(N2CCOCC2)c1C(C)=O | 0 | 103 | 108 | 105 | 86 | 102 | 97 | 0 | 104 | 0
O=c1c(Cl)c(O)c2cccc3c4ccccc4n1c23 | 0 | 95 | 97 | 97 | 80 | 105 | nt | nt | nt | nt
CN(CC(=O)Nc1ccc(Cl)cc1F)C1CCS(=O)(=O)C1 (configuration not stated) | 0 | 103 | 99 | 105 | 95 | 111 | nt | nt | nt | nt
Cc1cc(C)c(C)c(C(=O)COC(=O)CNC(=O)CNC(=O)c2ccco2)c1C | 0 | 106 | 103 | 100 | 103 | 99 | nt | nt | nt | nt
COc1ccc(C2(CNC(=O)C(=O)Nc3ccc(C)cc3)CCOCC2)cc1 | 0 | 94 | 99 | 101 | 97 | 98 | nt | nt | nt | nt
NC(=O)C1CCN(C(=O)CCC(=O)c2ccc(F)cc2)CC1 | 0 | 101 | 105 | 105 | 100 | 93 | nt | nt | nt | nt
CC1(C)CC[C@]2(C(=O)O)CC[C@]3(C)C(=CCC4[C@@]5(C)CC[C@H](O)C(C)(C)C5CC[C@]43C)C2C1 (some centres not stated) | 1.4* | 88 | 101 | 90 | 86 | 103 | 81 | 0 | 97 | 0
Cc1cc(C(F)(F)F)cc(NNC(=O)NC(=O)c2ccc(Cl)cc2)n1 | 1.3* | 112 | 102 | 99 | 101 | 110 | 102 | 0 | 106 | 0

High-throughput results deposited in PubChem BioAssay by NMMLSC.
